Here are results for 30 compounds from PubChem BioAssay (EPA / NIEHS).

Records with an inconclusive call do not appear. Calls of active or inactive are those of the source. The calls were made as follows: active = hit-call score of the fitted dose curve at least 0.9, where 1 is the maximum; inconclusive = response in the unintended direction; inactive = score below 0.9.

Sequence of Estrogen receptor (Homo sapiens) + Estrogen receptor beta (Homo sapiens) (P03372 whole entry, looked up): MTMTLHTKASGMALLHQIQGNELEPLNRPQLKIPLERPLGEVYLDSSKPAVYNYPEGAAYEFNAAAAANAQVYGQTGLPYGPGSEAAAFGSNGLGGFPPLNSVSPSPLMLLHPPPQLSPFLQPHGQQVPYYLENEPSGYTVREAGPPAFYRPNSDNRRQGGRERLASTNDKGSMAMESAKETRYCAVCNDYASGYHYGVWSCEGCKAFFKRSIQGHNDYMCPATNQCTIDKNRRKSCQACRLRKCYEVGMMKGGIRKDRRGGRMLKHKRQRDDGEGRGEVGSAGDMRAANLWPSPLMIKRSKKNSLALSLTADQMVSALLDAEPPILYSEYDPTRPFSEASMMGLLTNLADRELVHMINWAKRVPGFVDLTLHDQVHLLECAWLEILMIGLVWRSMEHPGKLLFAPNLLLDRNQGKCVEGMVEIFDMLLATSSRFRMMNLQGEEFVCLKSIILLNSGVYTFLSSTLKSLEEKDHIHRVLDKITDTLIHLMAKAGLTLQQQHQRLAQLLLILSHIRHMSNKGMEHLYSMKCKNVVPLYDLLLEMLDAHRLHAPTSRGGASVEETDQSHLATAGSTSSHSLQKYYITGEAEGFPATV
Sequence of Estrogen receptor (Homo sapiens) + Estrogen receptor beta (Homo sapiens) (Q92731 whole entry, looked up): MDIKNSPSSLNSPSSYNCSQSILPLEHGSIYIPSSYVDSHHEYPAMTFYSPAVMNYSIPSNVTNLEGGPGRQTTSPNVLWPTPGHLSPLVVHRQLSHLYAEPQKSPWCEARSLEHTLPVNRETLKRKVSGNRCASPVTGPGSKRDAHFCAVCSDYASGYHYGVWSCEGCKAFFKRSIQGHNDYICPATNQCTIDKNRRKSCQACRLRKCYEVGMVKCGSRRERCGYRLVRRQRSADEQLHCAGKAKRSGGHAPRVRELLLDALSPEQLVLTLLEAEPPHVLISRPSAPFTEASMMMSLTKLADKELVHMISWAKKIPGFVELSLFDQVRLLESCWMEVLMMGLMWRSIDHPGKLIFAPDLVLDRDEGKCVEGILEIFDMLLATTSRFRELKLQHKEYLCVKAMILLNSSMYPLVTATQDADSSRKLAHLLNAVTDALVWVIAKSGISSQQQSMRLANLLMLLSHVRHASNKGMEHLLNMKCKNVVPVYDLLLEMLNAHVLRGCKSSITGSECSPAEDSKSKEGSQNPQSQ
Sequence of Estrogen receptor (Homo sapiens) (P03372 whole entry, looked up): as the sequence (P03372 whole entry, looked up) above
Sequence of bovine Estrogen Receptor (ER), ESR1 (gene 407238) (P49884 whole entry, looked up): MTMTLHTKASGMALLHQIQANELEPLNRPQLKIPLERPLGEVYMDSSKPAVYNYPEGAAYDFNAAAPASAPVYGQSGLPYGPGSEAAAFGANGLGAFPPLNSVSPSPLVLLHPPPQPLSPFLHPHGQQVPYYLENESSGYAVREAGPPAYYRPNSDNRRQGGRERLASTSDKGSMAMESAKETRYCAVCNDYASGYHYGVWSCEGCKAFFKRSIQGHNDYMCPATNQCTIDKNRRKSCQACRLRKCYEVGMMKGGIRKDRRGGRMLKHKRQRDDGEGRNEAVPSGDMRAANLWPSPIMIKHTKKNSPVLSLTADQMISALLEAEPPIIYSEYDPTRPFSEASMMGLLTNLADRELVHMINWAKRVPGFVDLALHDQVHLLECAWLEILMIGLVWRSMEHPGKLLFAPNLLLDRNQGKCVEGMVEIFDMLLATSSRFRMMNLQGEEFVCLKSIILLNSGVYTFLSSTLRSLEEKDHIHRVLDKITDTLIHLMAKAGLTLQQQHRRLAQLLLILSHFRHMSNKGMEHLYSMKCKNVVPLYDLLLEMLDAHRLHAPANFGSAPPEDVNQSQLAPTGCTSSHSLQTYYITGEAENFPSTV
Sequence of chimpanzee Androgen Receptor (AR), AR (gene 747460) (O97775 whole entry, looked up): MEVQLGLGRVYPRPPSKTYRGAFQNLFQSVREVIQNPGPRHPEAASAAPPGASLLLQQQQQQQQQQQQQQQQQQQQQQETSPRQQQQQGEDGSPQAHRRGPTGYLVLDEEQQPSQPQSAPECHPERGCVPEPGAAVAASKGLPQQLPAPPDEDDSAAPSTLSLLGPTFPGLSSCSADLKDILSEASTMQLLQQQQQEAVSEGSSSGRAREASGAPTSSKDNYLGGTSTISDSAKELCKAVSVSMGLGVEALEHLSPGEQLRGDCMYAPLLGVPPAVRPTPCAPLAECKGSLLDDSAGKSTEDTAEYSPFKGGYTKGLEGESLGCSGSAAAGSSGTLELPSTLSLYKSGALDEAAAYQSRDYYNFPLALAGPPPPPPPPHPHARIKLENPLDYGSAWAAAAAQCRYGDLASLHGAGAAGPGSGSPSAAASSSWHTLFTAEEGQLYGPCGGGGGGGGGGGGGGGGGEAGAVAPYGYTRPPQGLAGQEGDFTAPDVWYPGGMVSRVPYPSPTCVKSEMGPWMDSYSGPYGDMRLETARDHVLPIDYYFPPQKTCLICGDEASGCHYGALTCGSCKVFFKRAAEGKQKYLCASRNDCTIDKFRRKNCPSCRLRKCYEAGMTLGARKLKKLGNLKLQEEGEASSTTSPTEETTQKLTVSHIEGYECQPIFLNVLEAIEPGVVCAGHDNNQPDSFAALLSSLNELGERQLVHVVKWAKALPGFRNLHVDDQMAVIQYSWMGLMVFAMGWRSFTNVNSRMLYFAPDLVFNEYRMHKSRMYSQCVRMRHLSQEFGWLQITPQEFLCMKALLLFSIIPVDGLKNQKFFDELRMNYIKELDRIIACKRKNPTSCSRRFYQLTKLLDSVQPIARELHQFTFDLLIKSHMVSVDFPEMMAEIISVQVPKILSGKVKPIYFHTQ

The first assay concerns the target bovine Estrogen Receptor (ER), ESR1 (gene 407238) (UniProt P49884). The experiment in a line: NVS_NR_bER: NovaScreen (NVS) Nuclear Receptor Binding Assay for bovine Estrogen Receptor (ER) (AID 2283345).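 Also: actives lower the bound radioligand count which means they displace the ER ligand.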 An outline of the steps: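 Bovine uterine membranes; tritiated or iodinated radioligand; competitive displacement; 18 h; scintillation read; DMSO negative control; 25 uM duplicates, then concentration series for actives.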
Consider `Cc1cccc(O)c1`, for which the compound was classed as inactive.
Consider `CC1(C)CC(=O)CC(C)(C)N1`, for which the compound was classed as inactive.
The same measure, in the same setting: under `CCCCCCCCCOS(=O)(=O)O` stands “inactive”; under `CC(=O)OC(C)(C)C1CC=C(C)CC1` (stereo not given), “inactive”; under `CCCCCCCCOC(=O)c1ccc(O)cc1`, “inactive”.
Take `CC(C)(CO)CO`: the compound was called inactive.
Still for that read-out and setting: under `CC(=O)C1C(=O)C=C(C)OC1=O` (stereo not given) stands “inactive”.
On to `CCC(=O)OC(C)(C)C1CC=C(C)CC1` (stereo not given), for which the compound was classed as inactive.
Same read-out and setting: under `CC(=O)CC(=O)N(C)C` stands “inactive”; under `C[C@H](CCC(=O)O)[C@H]1CC[C@H]2[C@@H]3CC[C@@H]4C[C@H](O)CC[C@]4(C)[C@H]3CC[C@]12C`, “inactive”.
As a reminder, the AC50 is the midpoint of the concentration-response curve, whichever way the signal moves. For the compound `CC(C)(C)c1ccc(S)cc1`, the AC50 is 0.551 µM (active).
For `O=S1(=O)CC(Cl)(Cl)C(Cl)(Cl)C1`, the outcome was inactive.
As to `CCC(C)(C)C1CCC(=O)CC1`, the AC50 was 4.52 µM (active).
Take `COc1ccccc1O`: the outcome was inactive.
For the compound `Cc1cc(O)c2c(c1)C(=O)c1cc(O)cc(O)c1C2=O`, the result was inactive.
Turning to `CN(C)CCC=C1c2ccccc2CCc2ccccc21`, the outcome was inactive.
Regarding `CC(O)CN` (stereo not given), the call was inactive.
As to `CCOCC(C)O` (stereo not given), the result was inactive.
Same read-out and setting: under `O=C(Nc1cccc(Cl)c1)OCC#CCCl` stands “inactive”.
On to `CC/C=C\CCCCCCCCCCOC(C)=O`, for which the compound was called inactive.
Same read-out and setting: under `CC/C=C\CCOC(C)OCC` (stereo not given) stands “inactive”.
For `CCCCCCCCCCCCOCCOS(=O)(=O)O`, the call was inactive.
Same read-out and setting: under `CCC(C)(C)c1cc(O)c(C(C)(C)CC)cc1O` stands “inactive”.

Another assay has as its target chimpanzee Androgen Receptor (AR), AR (gene 747460) (UniProt O97775). The experiment in a line: NVS_NR_cAR: NovaScreen (NVS) Nuclear Receptor Binding Assay for chimpanzee Androgen Receptor (AR) (AID 2283346).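 Also: radioligand displacement from AR measured by scintillation counting in a cell-free assay.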 An outline of the steps:
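Cell-free radioligand displacement using receptor protein extracted from Sf9/Sf21 cells; bound radioligand measured by scintillation counting 72 hours after chemical dosing. Loss of signal versus DMSO baseline indicates binding; primary screen single-concentration in duplicate at 25 uM, actives followed in concentration series.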
For the compound `C=CCOCC(O)CO` (stereo not given), the AC50 is 1.33 µM (active).
Consider `[O-]/[N+](=N\O)c1ccccc1`, for which the call was inactive.
As to `CC1(C)CC(=O)CC(C)(C)N1`, the compound was called inactive.
With `O=c1cc(-c2ccc(O)cc2)oc2cc(O)cc(O)c12`, the AC50 was 12.9 µM (active).
Regarding `N#CCCCC(C#N)CCC#N` (stereo not given), the compound was classed as inactive.
For the compound `OC[C@@H](O)[C@H](O)[C@@H](O)[C@@H](O)CO`, the compound was classed as inactive.
Still for that read-out and setting: under `CC(=O)CC(=O)N(C)C` stands “inactive”; under `CCCCCCCCCCO[C@@H]1O[C@H](CO)[C@@H](O)[C@H](O)[C@H]1O`, “inactive”.
Still for that read-out and setting: under `CCCc1ccc(O)cc1` stands “inactive”.

Another assay concerns the target Estrogen receptor (Homo sapiens) (UniProt P03372). The experiment in a line: NVS_NR_hER: NovaScreen (NVS) Nuclear Receptor Binding Assay for human Estrogen Receptor (ER) (AID 2283348). An outline of the steps: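 Radiodetection of ligand displacement in a lysate-based, cell-free format using MCF7 extracts, read at 18 hours. Duplicate 25 uM primary testing, then concentration series for actives.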
With `Cc1cccc(O)c1`, the outcome was inactive.
`CCCCCCCCCOS(=O)(=O)O`: the AC50 was 11.1 µM (active).
On the same count and under the same terms, under `CCCCCCCCOC(=O)c1ccc(O)cc1` stands 2.7 µM (active).
As for `CC(=O)C1C(=O)C=C(C)OC1=O` (stereo not given), the compound was classed as inactive.
Same read-out and setting: under `CCC(=O)OC(C)(C)C1CC=C(C)CC1` (stereo not given) stands “inactive”; under `CC(=O)CC(=O)N(C)C`, “inactive”.
For `CC(C)(C)c1ccc(S)cc1`, the AC50 was 0.283 µM (active).
Same read-out and setting: under `O=S1(=O)CC(Cl)(Cl)C(Cl)(Cl)C1` stands 18.5 µM (active); under `CCC(C)(C)C1CCC(=O)CC1`, 0.983 µM (active).
Take `COc1ccccc1O`: the call was inactive.
Same read-out and setting: under `CN(C)CCC=C1c2ccccc2CCc2ccccc21` stands “inactive”; under `CC(O)CN` (stereo not given), “inactive”; under `CCOCC(C)O` (stereo not given), “inactive”.
On the same count and under the same terms, under `O=C(Nc1cccc(Cl)c1)OCC#CCCl` stands “inactive”; under `CCCc1ccc(O)cc1`, “inactive”; under `CC/C=C\CCOC(C)OCC` (stereo not given), “inactive”.
Regarding `CCCCCCCCCCCCOCCOS(=O)(=O)O`, the AC50 is 22.8 µM (active).
For the compound `CCC(C)(C)c1cc(O)c(C(C)(C)CC)cc1O`, the call was inactive.

The next assay shares this target. The experiment in a line: OT_ER_ERaERa_1440: Odyssey Thera (OT) 24-hour HEK293T Protein-Complementation Assay for Estrogen Receptor-alpha/-alpha Homodimer (AID 2283349).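 Also: hits raise fluorescence above DMSO for agonists and antagonists alike.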 An outline of the steps:
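Stably transfected HEK293T; ERα LBD homodimer PCA. 24 h dosing, fluorescence intensity read, gain-of-signal vs DMSO.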
With `Cc1cccc(O)c1`, the compound was classed as inactive.
On to `[O-]/[N+](=N\O)c1ccccc1`, for which the result was inactive.
The same measure, in the same setting: under `CCCCCCCCCOS(=O)(=O)O` stands “inactive”.
Same read-out and setting: under `CC(=O)OC(C)(C)C1CC=C(C)CC1` (stereo not given) stands “inactive”.
For the compound `CCCCCCCCOC(=O)c1ccc(O)cc1`, the AC50 is 32.8 µM (active).
As to `CC(C)(CO)CO`, the result was inactive.
The same measure, in the same setting: under `OC[C@@H](O)[C@H](O)[C@@H](O)[C@@H](O)CO` stands “inactive”; under `CC(=O)C1C(=O)C=C(C)OC1=O` (stereo not given), “inactive”.
On to `CCC(=O)OC(C)(C)C1CC=C(C)CC1` (stereo not given), for which the compound was called inactive.
Still for that read-out and setting: under `CC(=O)CC(=O)N(C)C` stands “inactive”; under `CC(C)(C)c1ccc(S)cc1`, “inactive”; under `CCC(C)(C)C1CCC(=O)CC1`, “inactive”.
Same read-out and setting: under `COc1ccccc1O` stands “inactive”; under `CC(O)CN` (stereo not given), “inactive”; under `CCOCC(C)O` (stereo not given), “inactive”.
On the same count and under the same terms, under `CCCCCCCCCCO[C@@H]1O[C@H](CO)[C@@H](O)[C@H](O)[C@H]1O` stands “inactive”.
For the compound `CCCc1ccc(O)cc1`, the compound was classed as inactive.
With `CCCCCCCCCCCCOCCOS(=O)(=O)O`, the result was inactive.

A further assay shares this target. The experiment in a line: OT_ER_ERaERa_0480: Odyssey Thera (OT) 8-hour HEK293T Protein-Complementation Assay for Estrogen Receptor-alpha/-alpha Homodimer (AID 2283351).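 Also: rise in fluorescence from reassembled reporter fragments on ERα LBD homodimer in nucleus or whole cell.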 An outline of the steps: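 HEK293T cells stably expressing a PCA pair of ER alpha LBD (residues 310-547) were dosed for 8 hours. The gain in fluorescence intensity, nuclear for agonists and whole-cell for antagonists, was measured by laser scanning cytometry against DMSO vehicle.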
As for `Cc1cccc(O)c1`, the compound was called inactive.
In the case of `[O-]/[N+](=N\O)c1ccccc1`, the compound was classed as inactive.
As for `CCCCCCCCCOS(=O)(=O)O`, the compound was classed as inactive.
Still for that read-out and setting: under `CC(=O)OC(C)(C)C1CC=C(C)CC1` (stereo not given) stands “inactive”.
`CCCCCCCCOC(=O)c1ccc(O)cc1`: the AC50 was 20.9 µM (active).
As for `CC(C)(CO)CO`, the compound was classed as inactive.
Still for that read-out and setting: under `OC[C@@H](O)[C@H](O)[C@@H](O)[C@@H](O)CO` stands “inactive”.
The same measure, in the same setting: under `CC(=O)C1C(=O)C=C(C)OC1=O` (stereo not given) stands “inactive”; under `CCC(=O)OC(C)(C)C1CC=C(C)CC1` (stereo not given), “inactive”.
The same measure, in the same setting: under `CC(=O)CC(=O)N(C)C` stands “inactive”; under `CC(C)(C)c1ccc(S)cc1`, “inactive”; under `CCC(C)(C)C1CCC(=O)CC1`, “inactive”.
Consider `COc1ccccc1O`, for which the result was inactive.
Still for that read-out and setting: under `CC(O)CN` (stereo not given) stands “inactive”; under `CCCCCCCCCCO[C@@H]1O[C@H](CO)[C@@H](O)[C@H](O)[C@H]1O`, “inactive”.
As for `CCCc1ccc(O)cc1`, the AC50 was 63.7 µM (active).
With `CCCCCCCCCCCCOCCOS(=O)(=O)O`, the compound was classed as inactive.

A further assay deals with Estrogen receptor (Homo sapiens) + Estrogen receptor beta (Homo sapiens) (UniProt P03372+Q92731). The experiment in a line: OT_ER_ERaERb_0480: Odyssey Thera (OT) 8-hour HEK293T Protein-Complementation Assay for Estrogen Receptor-alpha/-beta Heterodimer (AID 2283352). The method, boiled down:
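Compound added to HEK293T cells carrying split-reporter-tagged ER-alpha and ER-beta LBDs, incubated 8 hours, then imaged by laser scanning cytometer. Signal rise in nucleus, or nucleus and cytoplasm, over vehicle was fitted in the positive direction.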
Consider `Cc1cccc(O)c1`, for which the result was inactive.
Same read-out and setting: under `CCCCCCCCCOS(=O)(=O)O` stands “inactive”.
In the case of `CCCCCCCCOC(=O)c1ccc(O)cc1`, the AC50 was 10.1 µM (active).
On to `CC(C)(CO)CO`, for which the outcome was inactive.
Consider `CC(=O)C1C(=O)C=C(C)OC1=O` (stereo not given), for which the result was inactive.
Still for that read-out and setting: under `CCC(=O)OC(C)(C)C1CC=C(C)CC1` (stereo not given) stands “inactive”; under `CC(=O)CC(=O)N(C)C`, “inactive”.
For `CC(O)CN` (stereo not given), the outcome was inactive.
On the same count and under the same terms, under `CCOCC(C)O` (stereo not given) stands “inactive”.
On to `CCCc1ccc(O)cc1`, for which the AC50 is 45.2 µM (active).
